From the supplement of paper PMC6555819

Columns and labels:
Assay in all cases: PBM binding z-score (relative to random genomic background probes); higher = stronger binding; sequences stand for … in GC…GCGATTGACAGCGTAGAATGAAGG
[1] = test system: RARb homodimer (NR concentration 270 nM)
Outline: (§1)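 Ligand-free nuclear receptor dimers were applied to custom Agilent 4×180K protein-binding microarrays whose double-stranded probes carried direct-repeat seeds, single-nucleotide variants, half-site ablations and random human genomic background sequences in 34-nt variable regions. Incubation lasted 1 h. Binding z-scores were computed against the random background probes from regression-normalized fluorescence.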

[2] = test system: RARg:RXRa (NR concentration 270 nM, RXRa partner concentration 90 nM)
Outline: as §1

[3] = test system: RARg homodimer (NR concentration 270 nM)
Outline: as §1

[4] = test system: RXRa DBDmut IVT, anti-RXR (DBD mutation: RXRa K156A/R161A, NR concentration 90 nM)
Outline: as §1

[5] = test system: RXRa homodimer (NR concentration 180 nM)
Outline: as §1

[6] = test system: THRa:RXRa (NR concentration 90 nM, RXRa partner concentration 90 nM)
Outline: as §1

[7] = test system: THRa homodimer (NR concentration 90 nM)
Outline: as §1

[8] = test system: VDR homodimer (NR concentration 270 nM)
Outline: as §1

Sequence | PBM binding z-score [1] | PBM binding z-score [2] | PBM binding z-score [3] | PBM binding z-score [4] | PBM binding z-score [5] | PBM binding z-score [6] | PBM binding z-score [7] | PBM binding z-score [8]
ATCTCTAGGTAAAGCTAGTTCAGTGAATGCAAAT | 0.208 | 0.0635 | 0.23 | -0.0872 | 0.134 | 1.15 | 0.00789 | 0.525
ATATGTAGGTTAGCTGGGGTAATTCAGACTAGGC | 0.856 | 0.69 | 0.761 | 0.642 | 0.773 | 3.87 | 0.672 | 0.606
TCTTGTACATCAAGCAGGTTAAGAAAGCCTGAGT | 0.323 | 0.395 | 0.0243 | 0.896 | 0.677 | 0.334 | -0.0584 | 0.438
CCTACTGGGCCATTCAGAGGTCCTTGATCATATG | 0.208 | -0.0281 | -0.184 | -0.26 | -0.29 | -0.305 | -0.128 | -0.336
CCTCTGAGGACAGAAGGTCAGAGCTGTCCGCTTT | 3.74 | 3.76 | 3.58 | 1.08 | 2 | 3.4 | 1.58 | 0.647
ACTATTAGTTGACTTAGGGCAGCCGATACGACGC | 0.54 | 0.527 | 0.729 | 0.712 | 0.378 | 0.635 | 0.246 | 0.0585
CCAGACAGGGGAAAGGTAACTCAGTCTGGTACGC | 0.183 | 0.177 | -0.0948 | -0.138 | 0.529 | 0.146 | 0.0595 | -0.41
TCTTGTAGACCAGCAGGTTAAGAAAGCTGGCCAA | 0.0516 | -0.0399 | -0.6 | 0.357 | 0.393 | 0.00833 | -0.609 | -0.234
CGTACAAGGTCATAGGAGGTCAGTGAAGACAGAT | 5.45 | 6.72 | 7.17 | 4.16 | 6.75 | 5.49 | 3.23 | 4.19
GTACCAAGGTGAATAGGTGGTTGATGAGTAGGCG | 0.863 | 0.652 | 0.628 | -0.536 | 0.63 | 1.3 | 0.799 | -0.0991
TAGCCTAGGTCATTGGTCCAGTATAGTACGCATC | 2.86 | 3.61 | 3.82 | 1.98 | 2.74 | 2.84 | 1.47 | 1.51
ACAGACAGGTCATGAAGGTAACTCAGGCTATCAT | 3.05 | 4.63 | 4.19 | 1.69 | 4.56 | 3.12 | 0.575 | 1.23
CCGACTGGGGCAGAAAAGTTACCATACCATCCGG | -0.232 | -0.197 | 0.109 | -0.438 | -0.0105 | -0.43 | -0.509 | -0.39
CGAACTAGCTCAGAACAGGACAGTGAAGGATGAT | -0.0575 | -0.313 | 0.137 | 0.021 | -0.191 | -0.173 | -0.29 | -0.0975
TCGAGTAGGATACCAATGGGGCATTCAGCTTTCT | -0.451 | -0.58 | -0.482 | 0.0326 | -0.263 | -1.38 | -1.03 | -1.09
GCTTACGGGGCAAAGGTTATAGCATGAATAGAAT | 1.58 | 3.73 | 1.43 | 1.11 | 4.42 | 1.89 | -0.425 | -0.046
CCGAGTGGGGCATAAGGTTACCATAAGCCAGCCC | 1.32 | 1.46 | 0.809 | -0.545 | 1.22 | 2.01 | 1.09 | 0.036
TTCCCAAGGTGAAAGGTCGTTGATGCACGCCTTG | 3.14 | 4.25 | 2.13 | 0.532 | 5.91 | 3.6 | 1.4 | 1.52
CCTACTGGGCCAAGAAGGTCATTGATGCCGATAA | 3.17 | 2.94 | 2.39 | 0.188 | 2.9 | 2.33 | 0.355 | 2.38
TAGAGTAGGTTAGTCGGGGCATTCAGCCAACATA | 0.711 | 0.539 | 0.52 | -0.0578 | 0.327 | 1.42 | 0.443 | 1.03
CGAAGTAGGTCAGAACAGGACAGTGAAGGATGAT | 2.04 | 2.23 | 3.23 | 0.286 | 1.37 | 3.52 | 0.146 | 0.1
CAAACTAGGTCAAGAGCTCAAAGTCCGCTTCCCG | 2.98 | 3.82 | 4.02 | 1.34 | 2.39 | 2.73 | 0.891 | 0.0239
AGTCGAAGTTCACTAGGTAACGTAAGATTCAGCT | 1.74 | 2.29 | 2.93 | 3.45 | 1.6 | 1.05 | -0.0118 | 2.7
CCTTACGGGTCACTCCAGGTTATCGCATCGGAGT | 3.25 | 4.44 | 4.23 | 1.07 | 4.36 | 5.13 | 0.863 | 1.57
CCTAGTTAGTCAGGAGGTCACACACCGGATATGA | 4.28 | 4.25 | 3.72 | 1.38 | 4.86 | 3.74 | 2.73 | 3.01
ACTCGGAGGACAAAGGTCAGACCTACGCCAGTGA | 4.02 | 6.08 | 5.29 | 1.23 | 5.81 | 3.5 | 0.604 | 1.81

Sequence | PBM binding z-score [1] | PBM binding z-score [2] | PBM binding z-score [3] | PBM binding z-score [4] | PBM binding z-score [5] | PBM binding z-score [6] | PBM binding z-score [7] | PBM binding z-score [8]
TCTTGTAGATCAAGCAGGTTAAGAAGGCCTGAGT | 0.0999 | -0.137 | -0.293 | 0.295 | 0.317 | 0.354 | -0.512 | 0.00431
TCTCGGCGGACACGAAGGTCAGAGCTTTCCAGAG | 2.83 | 2.03 | 2.17 | 0.141 | 1.28 | 1.16 | -0.151 | 0.187
TGAATGAGTTTATAAGATCAGGGAACGTTGCAAA | -0.48 | 0.181 | 0.344 | 3 | 0.0895 | 0.0488 | -0.207 | 2.37
CAAACTAGGTCACCGGAAGGTCGAAGTCCGCATG | 4.74 | 6.69 | 6 | 1.66 | 4.65 | 4.04 | 2.22 | 1.97
ATCGAAAGGTCGTGAGCTGAGTATACAGAAAGGC | 2.17 | 4.41 | 3.74 | 0.921 | 5.11 | 2.31 | -0.456 | 0.299
ATCGAAAGGTCGAAGGTGAATATACCCACCCGAA | 2.61 | 4.63 | 3.68 | 1.35 | 5.69 | 2.52 | 0.227 | 0.834
GCTCCTAGGTCAGGTTGGTCAGCTAACGGGTACG | 3.18 | 2.91 | 3.46 | 0.888 | 1.47 | 2.27 | 1.22 | 0.591
TCATATATGTAATACAGGTGAAAGTCGGCATCTA | 0.413 | 0.595 | 0.586 | 1.59 | 1.13 | 0.578 | 0.0633 | 0.192
GGAACGAGGGCAAGTTGAAAGCAGAGTTTGATGG | 1.57 | 1.12 | 1.98 | 2.41 | 0.747 | 1.12 | 0.0724 | 1.92
TCTTGTAGATCAATAGAGGTTAACAAAGTGCGCT | 1.38 | 1.11 | 0.826 | 0.564 | 1.68 | 2.62 | -0.415 | 0.462
TGTTAAAGTTCAAAGGTAACGTAAGTATCCACAC | 3.61 | 5.89 | 5.47 | 4.41 | 6.91 | 3.42 | 0.278 | 2.82
ACTAGCAGGCCAAGTATGGGTCACTCAAACAAAG | 2.24 | 2.53 | 1.63 | -0.279 | 1.11 | 0.976 | -0.26 | 0.0355
TTACCAAGGTGAAAGGTCGATGATGCACGCCTTG | 2.3 | 3.83 | 2.15 | -0.254 | 4.5 | 3.04 | 0.568 | 0.119
ATCTAAAGGTCGACGAGGTGAGTATACACCGTTT | 3.05 | 4.38 | 4.38 | 1.52 | 4.1 | 3.82 | 0.836 | 1.29
CCTATTAGTTGACCGTAAGGGCAACCGAAGCTCG | 2.75 | 1.73 | 1.51 | 0.339 | 0.616 | 2.29 | 1.78 | 1.06
GCTATTAGTTGAAAGGCCAACCGAATGATTCTCG | 1.27 | 0.828 | 0.862 | 1.04 | 0.44 | 0.141 | -0.222 | 0.0426
TGAACGAGGTTAAAGATCAGGGAACGTGGCGTCG | 0.576 | 2.39 | 1.35 | 0.835 | 3.89 | 2.04 | -0.132 | 0.34
CGTCAAAGTTCAACTAACGTAACGTAAAGCACGC | 4.09 | 5.71 | 6.79 | 4.56 | 4.65 | 1.97 | 0.0138 | 3.38
CCTTTTAGTTGACCATAAGGGCAACCGAAGCTCG | 2.13 | 1.55 | 1.08 | 0.818 | 0.506 | 1.8 | 1.51 | 0.92
TCGAGTAGGTTAGGGGCATTGAGAATGGCGTCGA | 0.964 | 0.14 | 0.129 | 0.205 | 0.572 | 0.83 | 0.383 | 0.492
TCTAGGTGGTCACGGAGGTCACACACGACGGGTA | 4.44 | 5.09 | 5.12 | 0.895 | 4.95 | 3.62 | 2.2 | 3.08
GCAGACACGTGAAACGCAGGTAACTCAGGGTGGC | -0.78 | -0.43 | -0.333 | -0.425 | -0.324 | 0.299 | -0.673 | -0.988
CGAACTAGGTCATCCAGGACGGTGAATACATTGA | 2.81 | 4.14 | 4.7 | 1.85 | 3.01 | 3.07 | 1.04 | 1.3
CGGACTAGGTCAGAACAGGACAGTGAAGGATGAT | 1.79 | 2.4 | 2.97 | 0.496 | 1.15 | 3.38 | 0.402 | -0.0539
TAGCCAAGGTCATTGGGCCAGTATAGTACGCATC | 4.21 | 5.55 | 5.5 | 3.08 | 5.46 | 4.06 | 2.04 | 3.47
TAGCCTAGGTCATTGGGCCAGTACAGTACGCATC | 3.02 | 3.95 | 4.57 | 1.77 | 3.3 | 2.91 | 0.878 | 1.28
